According to PubChem BioAssay AID687001 (Broad Institute, 2013):
Potency and affinity values are given separately. Activity calls are given as the source filed them.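 The calls were made as follows: active = signal-lowering compounds whose fitted half-maximal concentration is at or below twice the top tested dose in every run; inconclusive = runs disagree, flat 30 to 70% inhibition, or poor curve fit; inactive = the rest.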

molecular target: Protein S100-A4 (Homo sapiens) (UniProt P26447); experiment: S100A4-myosin IIA binding inhibitor potency, dose response, biochemical, fluorescence polarization, cherry-picked hits (AID 687001); conditions: FP, S100A4/TAMRA-myosin IIA peptide binding; series mostly up to 11 µM; activity change, negative = inhibition: at the top concentration;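 also: 0% = DMSO neutral control wells and -100% = TFP positive control wells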
Sequence (P26447 whole entry, looked up): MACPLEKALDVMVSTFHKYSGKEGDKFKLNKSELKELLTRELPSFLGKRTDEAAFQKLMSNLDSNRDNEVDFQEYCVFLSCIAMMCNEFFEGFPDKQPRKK

Activity change, negative = inhibition, inactive:
Clc1ccc(-c2nc(CSc3ccccn3)cs2)cc1 -0.314%, O=C(CN(Cc1ccco1)C(=O)c1cccc(F)c1)Nc1ccccc1C(F)(F)F -0.501%, CCCC(=O)Nc1ccc2c(c1)OC[C@@H](C)N(Cc1ccc(-c3ccccn3)cc1)C[C@H](C)[C@H](OC)CN(C)C2=O 4.63%, Cc1cccc2c(CC(=O)Nc3ccccc3)noc12 -11.4%, COCCN(C(=O)COC(=O)COc1ccc2ccccc2c1)c1c(N)n(Cc2ccccc2)c(=O)[nH]c1=O 3.97%, NC(=O)c1nsc(C(=O)N(c2ccccc2F)C(C(=O)NCc2ccccc2)c2ccc(O)cc2)c1N (centres undefined) 4.16%, COc1ccc(OC)c(S(=O)(=O)NCC(c2ccco2)N2CCc3ccccc32)c1 (centres undefined) -4.99%, CC(C)NC(=O)Nc1ccc2c(c1)C(=O)N([C@@H](C)CO)C[C@H](C)[C@H](CN(C)C(=O)c1ccncc1)OCCCC[C@H](C)O2 0.542%, Cc1ccc(/C=C2/SC(=O)N(CC(=O)N3CCOCC3)C2=O)s1 7.53% [at 2.6 µM], Cc1ccc(N(C)S(=O)(=O)c2ccc3[nH]cc(C(=O)NCCCN4CCOCC4)c(=O)c3c2)cc1C 3.19%, CCOc1ccc(/C=N/NC(=O)c2ccccc2C)cc1CN1CC2CC(C1)c1cccc(=O)n1C2 (centres undefined) -2.24%, COc1ccc(OCC(=O)N2CCCC2=O)c([N+](=O)[O-])c1 5.77%, CC(=O)Nc1ccc(S(=O)(=O)c2ccc([N+](=O)[O-])cc2)cc1 -4.99%, Cn1cccc1C(=O)NNC(=O)c1ccccc1Br 1.23%, CCn1cc(CNC(=O)C2CCC(=O)N(CCc3cccc(F)c3)C2)cn1 (centres undefined) -4.76%, CCOc1ccc(N(CC(=O)NCCOc2ccccc2OC)S(=O)(=O)c2ccccc2)cc1 -17%, CN(C)CCCNC(=O)C[C@@H]1CC[C@H]2[C@@H](COC[C@@H](O)CN2Cc2ccc(Cl)c(Cl)c2)O1 6.42%, CC(=O)Nc1ccc(S(=O)(=O)Nc2ccc3c(c2)OCO3)cc1 -3.04%, Nn1c(SCc2ccccc2F)nnc1-c1cccnc1 -0.717%, COc1cccc(CNC(=O)C2CCCN(S(=O)(=O)c3ccc4c(c3)C(C)(C)C(=O)N4C)C2)c1 (centres undefined) -4.47%, O=C(NNC(=O)c1ccccc1F)c1cccc(-n2cccc2)c1 5.6%, COc1ccccc1S(=O)(=O)N[C@H]1CC[C@H](CC(=O)N2CCN(C)CC2)O[C@@H]1CO 4.28%, Cc1ccc(CCNC(=O)c2cc(-c3ccncc3)nc3ccc(S(=O)(=O)N4CCOCC4)cc23)cc1 2.7%, COc1ccc(C#Cc2ccc([C@H]3[C@H]4CN(C(=O)Nc5ccccc5)CCCCN4[C@H]3CO)cc2)cc1 21.1%, COc1ccc2c3c([nH]c2c1)[C@H](CO)N(S(C)(=O)=O)CC31CN(CC2CCOCC2)C1 15.9%, CCC(=O)N(C)C[C@H]1Oc2ncc(-c3ccc(C(=O)N(C)C)cc3)cc2C(=O)N([C@@H](C)CO)C[C@H]1C 3.86%, CCOc1cc(/C=N/NC(=O)c2ccc(N(C)S(=O)(=O)c3ccccc3)cc2)ccc1OC -6.58%, CCOC(=O)N1CCN(Cc2nc3cc([N+](=O)[O-])ccc3n2C)CC1 -1.02%, CCCNC(=O)N1C[C@H](O)COC[C@@H]2O[C@@H](CC(=O)NCCCN3CCOCC3)CC[C@H]21 -0.017%, C[C@@H]1CN([C@@H](C)CO)C(=O)c2cccc(NC(=O)C3CCOCC3)c2O[C@@H]1CN(C)Cc1ccc(C(=O)Nc2ccccc2N)cc1 20.1%, N#C[C@@H]1[C@H](c2ccccc2C2=CCCCC2)[C@@H](CO)N1S(=O)(=O)c1cccc(F)c1 5.16%, Cc1cnc(CN(C)C(=O)C2CCC(=O)N(CCc3ccccc3)C2)[nH]1 (centres undefined) -4.36%, C[C@H]1CN([C@@H](C)CO)C(=O)c2cccc(NC(=O)C3CC3)c2O[C@@H]1CN(C)Cc1ccc2c(c1)OCO2 0.419%, COc1ccc2c3c(n(C)c2c1)[C@H](CO)N(C(=O)c1ccccc1)CC31CCN(C(=O)c2ccccc2)CC1 7.85%, COc1ccc(C(=O)N(C)C2(C)CCS(=O)(=O)C2)cc1OC (centres undefined) 10.1%, C[C@@H]1CN([C@H](C)CO)C(=O)c2c(c3ccccc3n2C)-c2ccccc2CO[C@H]1CN(C)S(=O)(=O)c1ccccc1 8.35%, O=C(C[C@@H]1C=C[C@@H](NS(=O)(=O)c2cccc(F)c2)[C@@H](CO)O1)NCc1ccc2c(c1)OCO2 1.68%, CC(C)NC(=O)N(C)C[C@@H]1Oc2cc(-c3ccncc3)ccc2S(=O)(=O)N([C@H](C)CO)C[C@H]1C -0.107%, C[C@@H]1CN([C@@H](C)CO)C(=O)c2cccc(NC(=O)Nc3cccc4ccccc34)c2O[C@H]1CN(C)C(=O)Nc1ccccc1 -1.27%
